# From ChEMBL document CHEMBL3988442, “University of Dundee, Small-Polar-MMV Screening Library” (2021)
# Target: T1, Aspartate--tRNA(Asp/Asn) ligase (Mycobacterium tuberculosis (strain ATCC 25618 / H37Rv)) (UniProt P9WFW3)
# T1 sequence (whole entry): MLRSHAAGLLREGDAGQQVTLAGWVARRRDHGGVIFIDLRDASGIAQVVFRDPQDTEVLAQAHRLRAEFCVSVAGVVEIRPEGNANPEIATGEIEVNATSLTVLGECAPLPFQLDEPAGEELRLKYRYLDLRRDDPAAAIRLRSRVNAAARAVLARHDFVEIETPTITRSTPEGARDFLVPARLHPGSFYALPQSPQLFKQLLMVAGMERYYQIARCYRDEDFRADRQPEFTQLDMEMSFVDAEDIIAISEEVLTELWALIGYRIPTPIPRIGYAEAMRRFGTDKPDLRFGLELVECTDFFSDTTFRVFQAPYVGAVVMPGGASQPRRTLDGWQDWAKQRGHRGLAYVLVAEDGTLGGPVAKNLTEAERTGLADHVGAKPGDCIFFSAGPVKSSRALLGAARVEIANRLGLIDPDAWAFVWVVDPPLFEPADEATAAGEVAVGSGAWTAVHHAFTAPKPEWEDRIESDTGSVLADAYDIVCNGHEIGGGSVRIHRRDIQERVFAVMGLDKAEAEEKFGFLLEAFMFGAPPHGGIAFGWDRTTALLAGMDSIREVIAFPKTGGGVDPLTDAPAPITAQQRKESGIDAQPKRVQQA
# Assay: Assay for Asp RNA synthetase-1 from Mycobacterium tuberculosis
# Assay type: functional
# Set-up: scale not given: in the data most compounds retested in dose-response had high values
# Details: 30 µM
row,Structure (SMILES),Percent Effect [%]
1,NC(=O)C1CN(C(=O)Nc2cc(Cl)cc(Cl)c2)CCO1 (stereo not given),1.82
2,COc1c(C(=O)NCc2cccnc2)nnn1Cc1ccc(C)cc1,-4.7
3,CC(C1CC1)N(C)C(=O)c1cnc(-c2ccc3c(c2)OCO3)s1 (stereo not given),3.36
4,Cc1ccccc1[C@@H]1CN(C(=O)c2ccc3[nH]nnc3c2)C[C@H]1C(=O)O,2.17
5,O=C(NCCCn1cncn1)N1CCCC(N2CCCC2)C1 (stereo not given),3.5
6,CCn1ccnc1CN1CCN(CC(=O)NC(C)(C#N)C2CC2)CC1 (stereo not given),-4.1
7,c1csc(-c2nc(CN3CCOC(Cn4cncn4)C3)cs2)c1 (stereo not given),-6.66
8,COCCC(=O)N1CC2(CCN(Cc3ccoc3)C2)C1,5.6
9,CC(COc1ccc(F)cc1F)NC(=O)NCCN1CCOCC1 (stereo not given),-1.71
10,c1ccc(-c2cnc(CNCC3CCCN3c3cccnn3)o2)cc1 (stereo not given),1.15
11,COc1cc(C)nc(N2CCN(C(=O)CNC(C)(C)C)CC2)n1,-2.1
12,Cc1noc(C)c1C(=O)NCC(C)N(C)C (stereo not given),1.84
13,Cc1cc(C)n(CC2CN(CCOc3cccc(F)c3)CCO2)n1 (stereo not given),3.93
14,CC(Nc1cccc(CN2CCOC2=O)c1)C(=O)Nc1ccccc1F (stereo not given),1.17
15,O=C(NCC1CCN(Cc2ccsc2)CC1)NC1CC1,4.04
16,Cc1cc(C)c(OCC(=O)NS(=O)(=O)c2cccnc2)c(C)c1,-4.5
17,Cc1cccn2c(=O)cc(OC(=O)c3ccccc3)nc12,-3.21
18,COc1ccc(OC)c(CNCCc2cc(F)cc3c2OCOC3)c1,4.49
19,Cc1ccccc1C(=O)NCc1ccc(N2CCNC(=O)C2)cc1,0.212
20,Cc1nc(CC(=O)N2CCCCC2c2ccn3ccnc3n2)cs1 (stereo not given),-0.0744
